Consider 24 targets from the supplement of paper PMC10849652.

Targets with a hit are over-represented here; the source holds about 8,800 in all. About 0.5% of all pairs of compound and target were hits.

Chain of UniProt P01116 (P01116 whole entry, looked up): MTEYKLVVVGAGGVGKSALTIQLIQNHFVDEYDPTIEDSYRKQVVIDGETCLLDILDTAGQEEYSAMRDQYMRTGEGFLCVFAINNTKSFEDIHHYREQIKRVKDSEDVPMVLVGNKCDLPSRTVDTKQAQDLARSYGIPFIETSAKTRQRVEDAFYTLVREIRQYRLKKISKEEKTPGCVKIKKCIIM
Chain of UniProt Q7Z7M0 (Q7Z7M0 whole entry, looked up): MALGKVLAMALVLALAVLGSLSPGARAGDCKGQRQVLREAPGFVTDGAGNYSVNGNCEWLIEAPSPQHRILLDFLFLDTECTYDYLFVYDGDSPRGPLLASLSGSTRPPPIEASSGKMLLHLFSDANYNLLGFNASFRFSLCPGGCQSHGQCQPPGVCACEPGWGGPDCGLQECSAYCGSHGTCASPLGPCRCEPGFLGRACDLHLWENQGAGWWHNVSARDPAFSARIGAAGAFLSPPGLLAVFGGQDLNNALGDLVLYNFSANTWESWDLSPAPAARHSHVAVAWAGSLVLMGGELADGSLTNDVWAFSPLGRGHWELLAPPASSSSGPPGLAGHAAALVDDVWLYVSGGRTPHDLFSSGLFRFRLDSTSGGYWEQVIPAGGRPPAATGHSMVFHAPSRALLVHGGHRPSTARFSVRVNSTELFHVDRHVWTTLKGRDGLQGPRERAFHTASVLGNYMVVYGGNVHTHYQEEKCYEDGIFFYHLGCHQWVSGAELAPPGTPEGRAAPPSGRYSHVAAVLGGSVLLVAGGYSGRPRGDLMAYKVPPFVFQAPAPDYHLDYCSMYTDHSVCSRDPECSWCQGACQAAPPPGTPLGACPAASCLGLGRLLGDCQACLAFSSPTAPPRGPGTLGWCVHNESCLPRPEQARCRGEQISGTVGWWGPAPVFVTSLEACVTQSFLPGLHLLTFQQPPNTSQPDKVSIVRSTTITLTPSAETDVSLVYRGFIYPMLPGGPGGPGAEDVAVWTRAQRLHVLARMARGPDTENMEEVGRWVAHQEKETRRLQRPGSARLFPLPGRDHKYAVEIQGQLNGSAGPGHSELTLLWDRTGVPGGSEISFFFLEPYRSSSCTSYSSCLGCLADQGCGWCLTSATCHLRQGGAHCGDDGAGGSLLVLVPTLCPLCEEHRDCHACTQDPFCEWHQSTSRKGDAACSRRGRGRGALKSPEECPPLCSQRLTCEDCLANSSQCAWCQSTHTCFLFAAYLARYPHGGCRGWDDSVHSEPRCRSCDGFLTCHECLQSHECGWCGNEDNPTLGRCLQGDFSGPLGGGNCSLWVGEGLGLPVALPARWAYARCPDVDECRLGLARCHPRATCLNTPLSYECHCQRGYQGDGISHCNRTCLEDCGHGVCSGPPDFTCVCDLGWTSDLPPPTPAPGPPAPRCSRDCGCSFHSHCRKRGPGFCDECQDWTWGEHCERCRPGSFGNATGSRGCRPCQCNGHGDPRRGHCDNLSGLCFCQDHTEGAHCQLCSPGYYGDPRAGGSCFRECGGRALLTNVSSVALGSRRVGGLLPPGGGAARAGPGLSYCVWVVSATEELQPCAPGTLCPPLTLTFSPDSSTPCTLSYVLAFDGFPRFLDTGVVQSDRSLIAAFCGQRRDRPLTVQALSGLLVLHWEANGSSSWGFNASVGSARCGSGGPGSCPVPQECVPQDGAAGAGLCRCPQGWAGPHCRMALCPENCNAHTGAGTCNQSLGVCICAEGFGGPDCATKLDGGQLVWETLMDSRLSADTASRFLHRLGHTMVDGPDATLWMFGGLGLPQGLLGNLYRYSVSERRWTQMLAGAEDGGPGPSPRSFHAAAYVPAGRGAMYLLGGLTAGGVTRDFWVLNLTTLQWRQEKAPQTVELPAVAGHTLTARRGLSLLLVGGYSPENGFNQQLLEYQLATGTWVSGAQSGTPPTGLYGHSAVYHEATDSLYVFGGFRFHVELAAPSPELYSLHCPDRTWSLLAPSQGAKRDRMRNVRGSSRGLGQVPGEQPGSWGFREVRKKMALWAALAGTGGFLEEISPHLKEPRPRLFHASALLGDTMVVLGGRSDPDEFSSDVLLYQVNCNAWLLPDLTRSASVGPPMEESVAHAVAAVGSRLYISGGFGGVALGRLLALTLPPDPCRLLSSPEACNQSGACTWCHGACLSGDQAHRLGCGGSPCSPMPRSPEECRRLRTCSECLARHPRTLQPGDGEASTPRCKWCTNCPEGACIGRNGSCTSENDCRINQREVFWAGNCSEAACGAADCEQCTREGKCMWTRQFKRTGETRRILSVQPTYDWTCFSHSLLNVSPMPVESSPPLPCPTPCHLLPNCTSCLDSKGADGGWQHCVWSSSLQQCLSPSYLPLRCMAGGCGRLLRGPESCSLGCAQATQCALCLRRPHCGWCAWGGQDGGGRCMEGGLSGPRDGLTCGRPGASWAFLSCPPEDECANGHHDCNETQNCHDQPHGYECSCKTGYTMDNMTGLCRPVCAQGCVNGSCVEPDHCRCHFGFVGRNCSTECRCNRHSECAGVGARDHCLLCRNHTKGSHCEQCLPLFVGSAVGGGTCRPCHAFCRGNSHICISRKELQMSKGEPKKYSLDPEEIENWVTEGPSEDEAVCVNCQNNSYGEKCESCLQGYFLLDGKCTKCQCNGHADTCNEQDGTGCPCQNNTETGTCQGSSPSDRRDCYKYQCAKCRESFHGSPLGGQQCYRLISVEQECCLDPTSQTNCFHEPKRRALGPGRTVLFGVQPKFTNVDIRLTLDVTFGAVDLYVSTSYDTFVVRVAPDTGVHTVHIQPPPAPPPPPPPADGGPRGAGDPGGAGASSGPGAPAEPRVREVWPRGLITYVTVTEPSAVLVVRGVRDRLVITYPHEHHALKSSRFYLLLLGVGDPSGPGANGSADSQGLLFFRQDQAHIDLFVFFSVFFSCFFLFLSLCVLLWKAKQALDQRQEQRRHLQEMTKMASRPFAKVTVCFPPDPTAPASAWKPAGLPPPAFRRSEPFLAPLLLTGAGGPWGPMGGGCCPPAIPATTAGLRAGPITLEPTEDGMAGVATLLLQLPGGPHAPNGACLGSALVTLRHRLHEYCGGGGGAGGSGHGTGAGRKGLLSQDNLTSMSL
Chain of UniProt O15243 (O15243 whole entry, looked up): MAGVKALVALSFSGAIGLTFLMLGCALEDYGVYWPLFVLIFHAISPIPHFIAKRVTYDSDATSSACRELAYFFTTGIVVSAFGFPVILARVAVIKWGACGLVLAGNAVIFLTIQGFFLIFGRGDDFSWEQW
Chain of UniProt A1L020 (A1L020 whole entry, looked up): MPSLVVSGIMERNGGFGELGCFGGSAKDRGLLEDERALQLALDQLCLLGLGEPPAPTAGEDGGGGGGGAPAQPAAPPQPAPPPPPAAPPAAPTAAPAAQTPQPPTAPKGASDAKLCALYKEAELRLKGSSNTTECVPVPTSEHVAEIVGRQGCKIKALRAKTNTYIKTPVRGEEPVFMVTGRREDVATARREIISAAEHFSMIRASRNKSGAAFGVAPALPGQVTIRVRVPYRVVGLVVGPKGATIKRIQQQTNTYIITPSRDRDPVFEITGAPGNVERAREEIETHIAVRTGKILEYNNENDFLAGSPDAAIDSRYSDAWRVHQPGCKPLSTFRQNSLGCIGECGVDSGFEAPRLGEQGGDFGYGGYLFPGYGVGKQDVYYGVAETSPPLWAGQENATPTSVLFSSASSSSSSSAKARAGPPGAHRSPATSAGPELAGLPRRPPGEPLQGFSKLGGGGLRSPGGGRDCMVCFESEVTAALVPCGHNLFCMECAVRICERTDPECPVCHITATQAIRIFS
Chain of UniProt Q9NWR8 (Q9NWR8 whole entry, looked up): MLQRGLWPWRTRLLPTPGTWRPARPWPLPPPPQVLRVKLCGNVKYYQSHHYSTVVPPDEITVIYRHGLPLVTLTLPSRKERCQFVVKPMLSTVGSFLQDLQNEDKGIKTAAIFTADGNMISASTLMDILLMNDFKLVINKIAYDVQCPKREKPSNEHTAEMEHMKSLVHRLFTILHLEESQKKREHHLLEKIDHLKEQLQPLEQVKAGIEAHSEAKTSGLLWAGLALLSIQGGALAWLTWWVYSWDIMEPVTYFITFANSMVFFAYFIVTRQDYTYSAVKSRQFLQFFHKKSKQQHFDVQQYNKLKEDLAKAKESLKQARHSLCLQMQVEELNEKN
Chain of UniProt P53667 (P53667 whole entry, looked up): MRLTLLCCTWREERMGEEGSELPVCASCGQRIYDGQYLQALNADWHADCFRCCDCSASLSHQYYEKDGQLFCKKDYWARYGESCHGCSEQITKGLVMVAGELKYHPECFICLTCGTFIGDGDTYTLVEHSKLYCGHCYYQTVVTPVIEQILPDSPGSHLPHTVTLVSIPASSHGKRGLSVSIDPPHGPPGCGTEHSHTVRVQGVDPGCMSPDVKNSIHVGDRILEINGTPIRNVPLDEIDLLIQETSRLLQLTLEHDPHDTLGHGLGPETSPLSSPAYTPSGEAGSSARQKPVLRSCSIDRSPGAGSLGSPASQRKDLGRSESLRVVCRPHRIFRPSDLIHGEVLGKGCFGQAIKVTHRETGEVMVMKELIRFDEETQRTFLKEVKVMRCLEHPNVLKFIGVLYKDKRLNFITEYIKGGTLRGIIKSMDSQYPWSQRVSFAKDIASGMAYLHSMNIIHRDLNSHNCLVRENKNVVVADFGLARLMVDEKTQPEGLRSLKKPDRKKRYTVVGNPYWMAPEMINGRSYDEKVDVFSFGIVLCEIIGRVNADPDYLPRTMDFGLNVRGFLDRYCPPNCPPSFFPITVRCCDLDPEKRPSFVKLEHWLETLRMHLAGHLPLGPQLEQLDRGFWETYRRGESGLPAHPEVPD
Chain of UniProt Q9H204 (Q9H204 whole entry, looked up): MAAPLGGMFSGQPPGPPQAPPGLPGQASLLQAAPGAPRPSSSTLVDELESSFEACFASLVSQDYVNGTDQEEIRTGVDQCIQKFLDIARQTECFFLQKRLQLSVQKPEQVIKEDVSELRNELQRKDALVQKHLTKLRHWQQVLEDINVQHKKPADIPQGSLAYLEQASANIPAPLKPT

Compound in the first assay: CC(C)(C)Cn1c(N)nc2ccc(-c3[nH]c(C(C)(C)C)nc3-c3ccc(F)cc3)nc21 [ralimetinib]
Description: log2 fold change, soluble protein after heating vs DMSO (PISA); higher = thermal stabilisation; K562 lysate, 10 uM; active = over 0.2 and 3.5 SD of the protein, either way, in both replicates (recomputed). In outline: (§1)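 K562 pellets were dounce-homogenised in PBS pH 7.4 with 1 mM MgCl2, and the crude extract at 1 mg/mL protein was treated with 10 μM compound for 30 min. Aliquots were heated for 3 min across 48°C-58°C, pooled, and brought to 0.5% NP-40 at 4°C; soluble protein was the supernatant after 21,000xg for 90 min. Soluble protein was quantified by TMTpro 16plex LC-MS/MS with channel sums equalised, and reported as log2 fold change in thermal stability against DMSO controls, with values from duplicates.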
For MPDZ (UniProt O75970), the log2 fold change was 0.024 (inactive).
As to KIF3C (UniProt O14782), the log2 fold change was -0.038 (inactive).
MRPL22 (UniProt Q9NWU5): the log2 fold change is 0.018 (inactive).
Regarding LRIF1 (UniProt Q5T3J3), the log2 fold change was -0.09 (inactive).
Consider MCUB (UniProt Q9NWR8), for which the log2 fold change was 0.054 (inactive).
For the target MEGF8 (UniProt Q7Z7M0), the log2 fold change was -0.019 (inactive).
Turning to MAN2B2 (UniProt Q9Y2E5), the log2 fold change is 0.008 (inactive).
As to MRPL27 (UniProt Q9P0M9), the log2 fold change is 0.023 (inactive).
With LRRIQ1 (UniProt Q96JM4), the log2 fold change was -0.041 (inactive).
Take KRAS (UniProt P01116): the log2 fold change is -0.023 (inactive).
Take MDM1 (UniProt Q8TC05): the log2 fold change is 0.037 (inactive).
As for LEPROT (UniProt O15243), the log2 fold change was -0.034 (inactive).
On to LYN isoform 2 (UniProt P07948), for which the log2 fold change is -0.104 (inactive).
Regarding LIMK1 (UniProt P53667), the log2 fold change is -0.125 (inactive).
Consider MED28 (UniProt Q9H204), for which the log2 fold change was -0.032 (inactive).
On the same count and under the same terms, the figure for MRPL30 isoform 2 (UniProt Q8TCC3) is 0.04 (inactive); for LRRC7 (UniProt Q96NW7) it is -0.115 (inactive); for KRAS isoform 2 (UniProt P01116) it is 0.071 (inactive).
Regarding METTL21A (UniProt Q8WXB1), the log2 fold change is 0.021 (inactive).
Still for that read-out and setting: the figure for MEX3A (UniProt A1L020) is -0.21 (inactive); for MED25 isoform 3 (UniProt Q71SY5) it is -0.071 (inactive); for MAP4K4 isoform 6 (UniProt O95819) it is -0.19 (inactive).
Take MME (UniProt P08473): the log2 fold change was -0.117 (inactive).
Consider MAPKAP1 (UniProt Q9BPZ7), for which the log2 fold change is -0.019 (inactive).

Compound in another assay: CC(C)(O)CC(=O)NCCn1ccc2ncnc(Nc3ccc(Oc4cccc(C(F)(F)F)c4)c(Cl)c3)c21
Described as above. The essentials: as §1
In the case of MPDZ (UniProt O75970), the log2 fold change was -0.157 (inactive).
For KIF3C (UniProt O14782), the log2 fold change was -0.032 (inactive).
Same read-out and setting: the figure for MRPL22 (UniProt Q9NWU5) is -0.033 (inactive); for LRIF1 (UniProt Q5T3J3) it is -0.055 (inactive).
Consider MCUB (UniProt Q9NWR8), for which the log2 fold change was 0.045 (inactive).
Same read-out and setting: the figure for MEGF8 (UniProt Q7Z7M0) is -0.124 (inactive).
MAN2B2 (UniProt Q9Y2E5): the log2 fold change is 0.083 (inactive).
Consider MRPL27 (UniProt Q9P0M9), for which the log2 fold change was -0.025 (inactive).
In the case of LRRIQ1 (UniProt Q96JM4), the log2 fold change is 0.019 (inactive).
On the same count and under the same terms, the figure for KRAS (UniProt P01116) is 0.063 (inactive).
The same measure, in the same setting: the figure for MDM1 (UniProt Q8TC05) is -0.054 (inactive); for LEPROT (UniProt O15243) it is 0.054 (inactive); for LYN isoform 2 (UniProt P07948) it is 0.106 (inactive).
In the case of LIMK1 (UniProt P53667), the log2 fold change is -0.161 (inactive).
Same read-out and setting: the figure for MED28 (UniProt Q9H204) is -0.025 (inactive); for MRPL30 isoform 2 (UniProt Q8TCC3) it is -0.084 (inactive).
With LRRC7 (UniProt Q96NW7), the log2 fold change is -0.073 (inactive).
As to KRAS isoform 2 (UniProt P01116), the log2 fold change is -0.078 (inactive).
Consider METTL21A (UniProt Q8WXB1), for which the log2 fold change was -0.032 (inactive).
MEX3A (UniProt A1L020): the log2 fold change was -0.123 (inactive).
For MED25 isoform 3 (UniProt Q71SY5), the log2 fold change is 0.045 (inactive).
Same read-out and setting: the figure for MAP4K4 isoform 6 (UniProt O95819) is 0.027 (inactive).
The same measure, in the same setting: the figure for MME (UniProt P08473) is -0.156 (inactive); for MAPKAP1 (UniProt Q9BPZ7) it is 0 (inactive).
